Compound activity as filed in PubChem BioAssay.
NSD2 HMT inh = NSD2 histone methyltransferase inhibitors, primary screen, biochemical, AlphaScreen, single concentration, set 2 | Histone-lysine N-methyltransferase NSD2 (Homo sapiens), O96028 | hit rate 0.54% among 310,000 | NSD2 peptide methylation, 120 min | inhibition, % at 12.5 µM; in the data active = inhibition above about 50%
ALR inh = inhibitors of human ALR sulfhydryl oxidase, primary screen, biochemical, H2O2 detection, HRP-luminol luminescence, single point; inhibition, % (test concentration not listed); purified ALR, DTT oxidation; FAD-linked sulfhydryl oxidase ALR (Homo sapiens), P55789; hit rate 3.8% among 290,000;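 active = mean replicate inhibition above about 79%, with every replicate also reaching it, limit read from the data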
SUMO Mot1 rescue = yeast Mot1-301 growth rescue at high temperature, primary screen, SUMOylation pathway inhibitor project, S. cerevisiae, ATP luminescence, 38.5C; AID 2716, 2010; S. cerevisiae Mot1-301 growth rescue; percent above DMSO median, 100 means doubled; hit rate 1% among 320,000; growth rescue, % at 18.8 µM;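 active = every valid replicate shows activation above 250% relative to neutral control wells; inactive = the rest, any valid replicate at or below 250%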;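 note: OY570 slx delta 5 strain wells were the positive control but not used for scaling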
CASP6 VEID inh = human caspase-6 inhibitors, primary screen, biochemical, VEID-R110 fluorescence, single point, set 2 | hit rate 0.53% among 350,000 | purified caspase-6, Z-VEID-R110 cleavage fluorescence | inhibition, % at 12.5 µM | P55212 | AID 686996, 2013;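 active = mean inhibition across replicates at least about 35%, with every replicate also reaching that limit, limit read from the data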;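 note: 0% = median of neutral control wells and 100% = no fluorescence left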
CDK5 p35 inh = inhibitors of human CDK5/p35 kinase, primary screen, biochemical, single concentration | Cyclin-dependent kinase 5 (Homo sapiens) + Cyclin-dependent kinase 5 activator 1 (Homo … | inhibition, % at 10 µM | hit rate 0.01% among 330,000 | Recombinant CDK5/p35, ADP-Glo luminescence, 60 min | AID 488839, 2010;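 active = highest replicate inhibition of at least 50% and at least 75% of replicates reaching 50%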;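 note: plate controls were DMSO neutral control for no effect and GW8510 at 10 µM for full effect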
N-glyco inh = increase of ERlucT glycosylation luciferase signal, primary screen, N-linked glycosylation inhibitor project, D54 ERlucT cells, luminescence, set 2; D54 ERlucT glycosylation luciferase reporter, 24 h; percent of 100 nM tunicamycin response; reporter increase, % at 12.5 µM; hit rate 0.23% among 360,000; AID 588692, 2011;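 active = mean luciferase reporter signal, scaled so untreated is 0 and the glycosylation-blocking control 100, at or above a set limit in every replicate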;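 note: luciferase carries N-glycosylation sites so blocking glycosylation raises the light; 0% = median of neutral control wells and 100% = median of 100 nM tunicamycin wells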
Active calls of the source: *; / = not tested or not shown. Shown are actives, neighbours in structure and some others; about 3.9% of the full set was active somewhere.

SMILES	NSD2 HMT inh	ALR inh	SUMO Mot1 rescue	CASP6 VEID inh	CDK5 p35 inh	N-glyco inh
Cc1ccccc1NNC(=O)C(=O)NNc1ccccc1C	2	98*	-17	1	2	2
Nc1cc(OC(=O)c2ccc(F)cc2)nn1S(=O)(=O)c1ccc(F)cc1	-3	3	7	-1	1	3
CC(C)[C@H](NC(=O)c1ccc(Cl)cc1)C(=O)Nc1cccc(S(=O)(=O)N2CCOCC2)c1	8	/	/	-2	/	0
Cc1cccc(-c2ccc([C@H]3[C@@H](CO)N4CCCCN(C(=O)c5ccc6c(c5)OCO6)C[C@H]34)cc2)c1	/	/	/	-5	/	/
Cc1[nH]c2ccccc2c1C(c1ccccn1)N1CCCC1 (centres undefined)	13	/	1	-2	2	-4
O=C1CCCCN1CCCC(=O)N1CCCC(Nc2ccccc2)C1 (centres undefined)	-2	99*	9	-2	0	1
Cc1nn(Cc2ccc(C(=O)NN)cc2)c(C)c1Cl	-4	/	95	-6	-3	2
CS(=O)(=O)N1CCN(c2ccccc2NC(=O)c2cccc3ccccc23)CC1	16	-6	53	/	1	-1
CC(NC(=O)Cc1cccs1)C(c1cccs1)N1CCN(c2ccccc2)CC1 (centres undefined)	0	96*	-1	/	-1	-5
CCC(=O)N1[C@H](CO)[C@@H]2c3ccccc3N(C(=O)c3ccc4c(c3)OCO4)C[C@@H]21	/	/	/	0	/	/
CN1CCN(C(=S)Nc2cccc(S(=O)(=O)N(C)C)c2)CC1	1	4	30	-2	0	1
CN1CCN(CC(=O)N2CCn3c4c(c5cc(C6CCCCC6)ccc53)CCCC42)CC1 (centres undefined)	/	-6	500*	/	1	-10
CC(=O)C1=C(c2ccccc2)NC(=O)NC1c1ccc(O)c(O)c1 (centres undefined)	32	99*	-7	2	1	2
O=C(c1ccccn1)N1CC2(C1)[C@H](c1ccccc1)[C@@H](CO)N2C(=O)C1CC1	/	/	/	-1	/	/
C[C@@H]1CN([C@H](C)CO)C(=O)c2cc(NC(=O)Nc3ccccc3)ccc2O[C@H]1CN(C)Cc1ccccc1	/	/	/	0	/	/
CN(C)C(=O)C[C@H]1CC[C@@H]2[C@@H](COc3ccc(NC(=O)C4CCCCC4)cc3C(=O)N2C)O1	/	/	/	1	/	/
O=C(Nc1ccc2c(c1)[C@H]1C[C@H](CC(=O)N3CCCCC3)O[C@H](CO)[C@H]1O2)C1CCC1	/	/	/	-1	/	/
CN1CCc2c(n(CC(O)CNCc3ccccc3)c3ccccc23)C1=O (centres undefined)	5	-17	2	9	1	-1
Cc1ccc(-c2nc(SCC(=O)N(C)C3CCS(=O)(=O)C3)[nH]c2-c2ccc(C)cc2)cc1 (centres undefined)	12	98*	0	/	-6	13
COc1ccc(OC)c(S(=O)(=O)Nc2ccc3c(c2)n(C)c(=O)n3C)c1	2	/	82	2	-1	28*
COc1cccc(C(=O)Nc2nc(-c3ccc4c(c3)OCO4)cs2)c1	/	50	42	-3	3	0
CCOc1ccc(CCNC(=O)CS(=O)Cc2nc(-c3ccccc3C)oc2C)cc1OCC (centres undefined)	0	99*	-25	2	0	1
N=c1oc2ccccc2cc1-c1nc2ccccc2c(=O)[nH]1	/	94*	8	-1	0	3
CCOc1ccc(CCNC(=O)CS(=O)Cc2nc(-c3ccc(C)cc3)oc2C)cc1 (centres undefined)	2	99*	-18	1	-11	2
C[C@H]1CN([C@@H](C)CO)C(=O)c2cc(C#CC(C)(C)O)cnc2O[C@H]1CN(C)Cc1ccccn1	/	/	/	2	/	/
SMILES	NSD2 HMT inh	ALR inh	SUMO Mot1 rescue	CASP6 VEID inh	CDK5 p35 inh	N-glyco inh
CN1/C(=C/C2CC(=O)N(c3cccc4ccccc34)C2=O)C(C)(C)c2ccccc21 (centres undefined)	-3	-5	-14	/	2	-2
COc1cccc(S(=O)(=O)N(C)C[C@H]2Oc3ncc(-c4cccc(C(=O)N(C)C)c4)cc3C(=O)N([C@H](C)CO)C[C@H]2C)c1	/	/	/	-2	/	/
N#Cc1c(SCC(=O)Nc2nc3ccc(Br)cc3s2)sc2c(O)cc(=O)[nH]c12	/	99*	0	33	-1	1
Cc1cc(C)c(S(=O)(=O)/N=C2\C=C(NS(=O)(=O)c3ccccc3)C(=O)c3ccccc32)c(C)c1	44	-32	-5	19	3	5
COc1cccc(N=Nc2c(N)[nH][nH]c2=O)c1	2	/	-15	1	0	2
COc1ccc(CCNC(=O)CSc2nc(O)cc(=O)[nH]2)cc1OC	1	95*	6	2	0	0
Clc1ccc2nc(SCc3nnc(-c4ccccc4)o3)[nH]c2c1	0	-8	650*	/	-1	-2
O=C(NN=Cc1cc(Br)c(O)c(Br)c1)c1ccccc1NS(=O)(=O)c1cccs1	-7	89*	0	16	-2	0
CCOC(=O)C(=NC(C)(C)C)NNc1cc(Cl)ccc1Cl	4	99*	10	/	0	-1
COc1ccc(-n2cnc3cc(N)ccc32)cc1	/	99*	-12	/	-1	-1
O=Cc1ccc(Oc2ccc(F)cc2)nc1	0	-4	-10	-1	1	3
CC(=O)c1cccc(Nc2cc(C)nc3c(C)cc(C)cc23)c1	0	-6	2	/	0	67*
COCc1c(C(=O)NC2CCCCCC2)oc2ccccc12	-5	89*	-13	-1	-1	-3
CC(/C=N/n1c(-c2n[nH]c3c2CCC3)n[nH]c1=S)=C\c1ccco1	7	94*	-11	18	5	2
C/C=C/c1ccc2c(c1)O[C@H](CN(C)Cc1ccc(F)cc1)[C@@H](C)CN([C@@H](C)CO)S2(=O)=O	/	/	/	0	/	/
Cc1ccc(NC(=O)CN2C(=O)S/C(=C\c3cc(C)n(-c4ccc(C(=O)O)cc4)c3C)C2=O)cc1	-5	51	-2	8	-3	-2
COCC(=O)N1[C@H](C(=O)NCc2ccccc2)[C@@H](CO)[C@@H]2Cn3c(cccc3=O)[C@@H]21	/	/	/	-3	/	/
CCOc1cc(/C=C2\NC(=S)N(c3c(C)n(C)n(-c4ccccc4)c3=O)C2=O)ccc1O	7	99*	32	1	-1	4
